RORg inh: ROR gamma (mouse) transcription inhibition; P51450; AID 2551; Drosophila S2 Gal4-RORgamma UAS-luciferase reporter, 20 h; Potency, µM (titrated, usually from 53.6 µM), hits mostly inhibitors; 310,000 compounds, 5.4% hits; further: nearly all actives have a fitted effect of over 60% in size
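ROR gamma transcriptional activity was tracked as Gal4-UAS luciferase output in stably transfected Drosophila Schneider cells, with compound added 1 hr before 700 uM copper sulfate induction and a 20 hr ambient-temperature incubation.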
DT40 TDP1 no CPT: qHTS for Inhibitors of human tyrosyl-DNA phosphodiesterase 1 (TDP1): qHTS in cells in absence of CPT. DT40 Tdp1-/- hTDP1 cells, no CPT, ATP luminescence, 48 h. Potency, µM (titrated, usually from 46.2 µM), most hits filed as inhibitors. 420,000 compounds, 15% hits. AID 686978, 2013; further: nearly all actives have a fitted effect of over 55% in size
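Stably hTDP1-transfected Tdp1-null chicken DT40 cells were treated with library compounds minus camptothecin and grown for at least 48 hr at 37 °C, after which cellular ATP was quantified by luminescence.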
Gal4-VP16 FLuc: counter-screen for ROR gamma inhibitors: Gal4-VP16 reporter. Drosophila S2 Gal4-VP16 UAS-luciferase, luminescence, 20 h. Potency, µM (top dose mostly 53.6 µM), actives largely listed as inhibitors. 310,000 compounds, 3.5% hits. AID 2546;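 further: Gal4-VP16 expression switched on by copper sulfate through the metallothionein promoter; nearly all actives have a fitted effect of over 50% in size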
DT40 TDP1 CPT: DT40-hTDP1 cell growth loss with CPT | chicken DT40 Tdp1-/-;hTDP1 cells + 20 nM CPT, ATP luminescence, 48 h | Potency, µM (highest dose often 46.2 µM), usual class: inhibitors | 420,000 compounds, 12% hits | AID 686979; further: nearly all actives have a fitted effect of over 55% in size
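Chicken DT40 Tdp1-/- cells stably complemented with human TDP1 were seeded at 400 cells/well in medium containing 20 nM camptothecin, exposed to pin-transferred compounds, and grown at 37 °C for at least 48 hr. Viability was read as ATP luminescence.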
TDP1 inh: blocks human tyrosyl-DNA phosphodiesterase 1; Potency, µM (titrated, usually from 130 µM), actives largely listed as inhibitors; recombinant TDP1, AlphaScreen DNA substrate cleavage; Q9NUW8; AID 485290; 350,000 compounds, 0.28% hits; further: nearly all actives have a fitted effect of over 40% in size
Target sequence (Q9NUW8 whole entry, looked up): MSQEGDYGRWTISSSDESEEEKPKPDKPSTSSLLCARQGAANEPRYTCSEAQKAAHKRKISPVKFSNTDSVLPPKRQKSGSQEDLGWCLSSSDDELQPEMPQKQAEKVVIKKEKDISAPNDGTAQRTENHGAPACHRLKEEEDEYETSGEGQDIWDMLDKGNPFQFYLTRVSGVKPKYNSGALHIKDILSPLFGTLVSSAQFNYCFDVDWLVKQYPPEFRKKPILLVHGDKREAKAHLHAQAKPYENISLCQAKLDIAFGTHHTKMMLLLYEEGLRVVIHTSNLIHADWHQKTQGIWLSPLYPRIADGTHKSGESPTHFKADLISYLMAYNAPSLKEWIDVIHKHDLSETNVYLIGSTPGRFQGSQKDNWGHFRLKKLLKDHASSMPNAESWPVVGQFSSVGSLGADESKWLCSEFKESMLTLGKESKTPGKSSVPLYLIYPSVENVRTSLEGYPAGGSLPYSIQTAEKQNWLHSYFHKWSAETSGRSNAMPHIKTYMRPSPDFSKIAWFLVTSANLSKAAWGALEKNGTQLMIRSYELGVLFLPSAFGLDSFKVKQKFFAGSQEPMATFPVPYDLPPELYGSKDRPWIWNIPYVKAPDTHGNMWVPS
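Compounds were preincubated with Tdp1 (1 nM final) for 15 min at room temperature before substrate (15 nM final) started a 5 min reaction; beads (10 ug/ml final) were then added for 10 min before AlphaScreen detection.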
Hits are given with their value; - = inactive; ? = inconclusive; . = no result given; [ ] = another dose, or the depositor's remark. The list is not random: actives were taken first. Their share in the collection is about 19%. The call rests on the fitted dose curve; in most records, active means well fitted curve in the direction sought with a large enough effect; inconclusive means small, poorly fitted or top-dose-only effect, or another doubt; inactive means no such curve, though single readings can be large; an effect the other way counts as inactive or inconclusive.

SMILES	RORg inh	DT40 TDP1 no CPT	Gal4-VP16 FLuc	DT40 TDP1 CPT	TDP1 inh
Cc1ccc(S(=O)(=O)Nc2c(O)ccc3ccccc23)cc1	.	-	.	?	.
Cc1csc2nc(O)c(C(=O)NC3CCCCC3C)c(=O)n12 (stereo not drawn)	.	18µM	.	?	-
C[n+]1ccccc1C1CCCC/C1=N\NC(N)=S (stereo not drawn)	-	-	-	-	-
CC(=O)c1ccccc1C(=O)N1CCCC(CNC(=O)c2ccccc2Cl)C1 (stereo not drawn)	-	?	-	?	-
CCOc1ccccc1NC(=S)Nc1ccccc1F	11µM	-	?	-	-
CCOc1ccc(S(=O)(=O)N(C)c2ccc(OCC(=O)NCCc3ccc(OC)cc3)cc2)cc1	-	23µM	-	21µM	-
O=C(N/N=C/c1ccccn1)c1cc(-c2ccc(Cl)cc2)nc2ccccc12	0.398µM	8.2µM	0.708µM	3.26µM	-
O=C1CCC(C(=O)OCC(=O)N2N=C3/C(=C\c4ccccc4)CCCC3C2c2ccccc2)N1 (stereo not drawn)	.	20.6µM	.	?	.
Cc1c2cnn(CC(=O)Nc3cccc(C(F)(F)F)c3)c(=O)c2c(C)n1Cc1ccccc1F	-	?	-	-	-
COc1ccc(C(=O)N2CCCC(C(N)=O)C2)cc1S(=O)(=O)N1CCOCC1 (stereo not drawn)	.	-	.	-	-
COc1ccc(OC)c(CCNC(=O)c2sc3nc4n(c(=O)c3c2C)CCC4)c1	-	-	-	-	-
Cc1cc(C(=O)NC(C)CCC(C)C)c2ccccc2n1 (stereo not drawn)	-	-	-	-	-
COc1cc(SC)ccc1C(=O)N(C)CC(=O)Nc1cccc2ccccc12	.	?	.	?	-
Cc1ccc(C(=O)N/N=C2/NC(=O)CC(C(=O)Nc3ccccc3)S2)cc1 (stereo not drawn)	3.2µM	-	5.6µM	-	-
C[C@H](NC(=O)c1nc[nH]c1C(=O)N[C@@H](Cc1ccccc1)C(=O)OCc1ccccc1)C(=O)OCc1ccccc1	11.2µM	23.1µM	?	?	.
Cc1nn(C)cc1CN1CCC(n2nccc2NC(=O)CCCc2ccccc2)CC1	-	-	-	-	?
Brc1ccc(CN2CCN(Cc3c[nH]c4ccccc34)CC2)cc1	-	9.2µM	-	2.3µM	.
O=C(NNC(=O)c1ccc(Br)cc1)c1ccncc1	-	-	-	-	.
CC12CN(C(=O)c3ccccc3)C3(C#N)CC1CCC23C (stereo not drawn)	-	-	-	-	-
C#CCOCCOCCOCCNc1nc(N2CCN(C(=O)CCCCCCCCCCNC(=O)[C@H]([C@@H](C)CC)n3cc(CCCCN=C(N)N)nn3)CC2)nc(N2CCN(C(=O)CCCCCCCCCCNC(=O)[C@H](CCCCN)n3cc(C)nn3)CC2)n1	.	8.2µM	.	23µM	-
c1ccc([C@H]2CC3C[C@@H](c4ccccc4)N2O3)cc1	-	-	-	-	-
O=C(Nc1nc2cc3c(cc2s1)OCO3)C1CC1	-	3.7µM	-	4.1µM	.
O=C(CCNC(=O)Cn1ccc2ccccc2c1=O)NCCN1CCN(c2cccc(Cl)c2)CC1	?	?	-	-	-
CC(C)(C)C1=NN(C(=O)c2ccccc2)C(O)(C(C)(C)C)C1 (stereo not drawn)	-	-	-	-	-
C[C@@H]1CN([C@@H](C)CO)C(=O)c2cc(NC(=O)Nc3ccccc3)ccc2O[C@H]1CN(C)C(=O)Nc1cccc2ccccc12	.	18µM	.	13µM	-
SMILES	RORg inh	DT40 TDP1 no CPT	Gal4-VP16 FLuc	DT40 TDP1 CPT	TDP1 inh
O=C(c1cccnc1)N1CCN(c2ccc([N+](=O)[O-])cc2Cl)CC1	-	?	-	?	-
COc1cccc(-n2cnc3c(sc4nc(N5CCOCC5)c5c(c43)CCCC5)c2=O)c1	-	18.4µM	-	?	-
CCN1C[C@@H]2[C@@H]3C(=O)N(C)C(=O)[C@@H]3[C@](Cc3ccccc3)(C1=O)N2C(=O)c1ccc(C(C)(C)C)cc1	.	-	.	-	.
COc1ccccc1/C=C/C=C(\C#N)C(=O)NC(C)c1ccccc1 (stereo not drawn)	-	21µM	-	-	-
CC(=O)Nc1scc(-c2ccccc2)[n+]1-c1ccc(C)cc1	-	13µM	-	15µM	-
Cc1ccc(CNn2cnnc2SCc2ccc(F)cc2)cc1	-	?	-	?	-
O=C(CN1CCN(S(=O)(=O)c2ccc(F)cc2)CC1)c1ccc(O)c(O)c1	-	23µM	-	?	-
CC1(C(=O)NCc2ccccc2)Cc2c(-c3ccc(C(N)=O)cc3)ccnc2O1 (stereo not drawn)	.	2.06µM	.	1.64µM	.
NC(COCc1ccccc1)c1csc(Nc2ncccn2)n1 (stereo not drawn)	.	?	.	-	.
Cc1sc2ncnc(N3CCCCC3C)c2c1C (stereo not drawn)	-	?	-	?	-
CC(C)(C)NC(=O)C(c1ccc(-c2ccccc2)cc1)N(C[C@H]1CC[C@@H]([C@@H]2CC[C@H](CO)O2)O1)C(=O)c1ccccc1F (stereo partly drawn)	.	16µM	.	29µM	-
Cc1cccc(NC(=O)CN2CCN(C(=O)c3ccc(OCc4cn5ccccc5n4)cc3)CC2)c1C	.	9.2µM	.	18µM	45µM
Cc1onc(-c2c(F)cccc2Cl)c1C(=O)N1CCc2ccccc21	-	?	-	?	-
Cn1cnnc1SCc1ccc(C(=O)O)cc1	-	-	-	-	-
CC1(C(=O)NS(=O)(=O)C2CC2)CCCN(C(=O)c2ccc(F)c(Cl)c2)C1 (stereo not drawn)	.	5.17µM	.	5.8µM	.
O=C(N/N=C/c1sc(=O)n(-c2ccccc2)c1Cl)c1ccncc1	7.1µM	?	11µM	?	-
COc1cc(OC)c(NC(=S)Nc2cccc(C)c2)cc1Cl	10µM	9.2µM	?	-	-
CCC(=O)N1CCc2cc(S(=O)(=O)CCC(=O)N3CCN(c4ccccc4Cl)CC3)ccc21	.	?	.	18µM	-
O=C(NC1CC1)c1ccc2c(c1)N(Cc1ccc(Cl)cc1)CCS2	-	?	-	?	-
CCOC(=O)c1cccc(NC(=O)c2ccc(NC(=O)C3CCCO3)cc2)c1 (stereo not drawn)	-	?	?	?	-
COc1ccccc1N1CCN(Cc2cccs2)CC1	-	-	-	-	-
O=C(NCc1ccccc1)c1ccc([N+](=O)[O-])cc1	.	-	.	-	.
CC1=C(C(=O)Nc2ccc(C)cc2)C(c2ccc(C)o2)C2=C(CC(C)(C)CC2=O)N1 (stereo not drawn)	-	-	-	?	-
CCOC(=O)C1=CN(Cc2ccc(OC)cc2)C=C(C(=O)OCC)C1c1cccs1	-	?	-	?	?
